Test results from PubChem BioAssay (NCATS).
Records with an inconclusive call do not appear. Activity calls are given as the source filed them. Calls follow the shape of the dose curve; as a rule, active = well fitted inhibition curve with a large enough effect; inconclusive = small, poorly fitted or top-dose-only effect; inactive = flat fitted curve, though single readings scatter.

Legend:
Assay in all cases: qHTS profiling for inhibitors of Plasmodium falciparum proliferation (AID 504749); also: nearly all actives have a fitted effect of over 60% in size
Details in all cases: P. falciparum in erythrocytes, SYBR Green DNA, 72 h; series mostly up to 28.7 µM
[1] = test system: CP250
Summary of the method: (§1)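 Infected RBCs, 0.3% parasitemia/2.5% Hct final; cpd 72 h, 37 C, 5% CO2; lysis buffer with saponin/triton/SYBR Green I, o/n RT dark; FI 485/535; norm. to artemisinin (0.29 uM) and DMSO.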

[2] = test system: CP256
Summary of the method: as §1

[3] = test system: CP260
Summary of the method: as §1

[4] = test system: CP265
Summary of the method: as §1

[5] = test system: CP297
Summary of the method: as §1

[6] = test system: CP315
Summary of the method: as §1

[7] = test system: CP325
Summary of the method: as §1

[8] = test system: CP329
Summary of the method: as §1

[9] = test system: CP262
Summary of the method: as §1

[10] = test system: CP238
Summary of the method: as §1

[11] = test system: CP268
Summary of the method: as §1

[12] = test system: CP291
Summary of the method: as §1

[13] = test system: CP305
Summary of the method: as §1

[14] = test system: CP247
Summary of the method: as §1

[15] = test system: CP266
Summary of the method: as §1

[16] = test system: CP269
Summary of the method: as §1

[17] = test system: CP286
Summary of the method: as §1

[18] = test system: CP335
Summary of the method: as §1

[19] = test system: CP252
Summary of the method: as §1

Measured: Potency
Potency is read from the fitted curve at half-maximal effect.

CC1CCc2c(N3CCC(O)CC3)c(F)cc3c(=O)c(C(=O)O)cn1c23 (configuration not stated)
active: [3] 12.6 µM
inactive: [1] | [2] | [4] | [5] | [6] | [7] | [8]

CN(C)CCOC(c1ccc(Cl)cc1)c1ccccn1 (configuration not stated)
active: [4] 7.08 µM
inactive: [1] | [9] | [6] | [8]

CNCCCCOc1ccccc1Cc1ccccc1
inactive: [9]
active: [10] 8.91 µM | [4] 8.91 µM

O=C(CCN1CCN2CCCC2C1)N1c2ccccc2Sc2ccc(Cl)cc21 (configuration not stated)
inactive: [1] | [9] | [4] | [11] | [12] | [5] | [13] | [6] | [7] | [8]

COc1ccc(C(=O)c2ccccc2O)c(O)c1
inactive: [10] | [14] | [1] | [2] | [3] | [9] | [15] | [11] | [16] | [17] | [12] | [5] | [13] | [6] | [7] | [8] | [18]

CCCCc1cc2ccccc2c(OCCN(C)C)n1
inactive: [10] | [14] | [1] | [19] | [2] | [3] | [9] | [4] | [15] | [11] | [16] | [17] | [12] | [5] | [13] | [6] | [7] | [8] | [18]

NC(=O)C1(N2CCCCC2)CCN(CCCC(=O)c2ccc(F)cc2)CC1
inactive: [10] | [1] | [19] | [2] | [9] | [15] | [11] | [16] | [17] | [6] | [7] | [8]

CC(C)[N+](C)(C)CC(O)COc1cccc2ccccc12 (configuration not stated)
active: [18] 9.53 µM
inactive: [10] | [14] | [19] | [9] | [4] | [11] | [8]

CCN(CC)CCOc1ccccc1C(=O)CCc1ccccc1
inactive: [1] | [3] | [9] | [16] | [6]

CN1CCC(OC(c2ccccc2)c2ccccc2)CC1
active: [3] 3.98 µM | [4] 3.55 µM
inactive: [1] | [15] | [5] | [6]

COc1ccc(C(Cl)=C(c2ccc(OC)cc2)c2ccc(OC)cc2)cc1
inactive: [9] | [15] | [16] | [12] | [5] | [6] | [7] | [8]
active: [10] 10 µM | [1] 10 µM | [4] 10 µM

COC(=O)C(c1ccccc1Cl)N1CCc2sccc2C1 (configuration not stated)
inactive: [14] | [5]

CO[C@]12C[C@@H](COC(=O)c3cncc(Br)c3)CN(C)[C@@H]1Cc1cn(C)c3cccc2c13
inactive: [1] | [19] | [2] | [4] | [15] | [16] | [6] | [7] | [8]

Cc1cc(CC(=O)O)c(C)n1-c1ccc(Cl)cc1
inactive: [10] | [14] | [1] | [2] | [3] | [9] | [4] | [15] | [11] | [16] | [17] | [12] | [13] | [6] | [7] | [8]

CN1CCN(c2cc3c(cc2F)c(=O)c(C(=O)O)cn3-c2ccc(F)cc2)CC1
inactive: [10] | [14] | [1] | [19] | [2] | [4] | [16] | [5] | [6] | [7] | [8]

CN1CCN(CCC(=O)N2c3ccccc3Sc3ccc(C(F)(F)F)cc32)CC1
inactive: [1] | [2] | [3] | [4] | [11] | [16] | [12] | [5] | [13] | [6] | [7] | [8]

COc1ccccc1N1CCN(CCCCNC(=O)c2ccc(-c3ccc(C(C)=O)cc3)cc2)CC1
inactive: [10] | [14] | [1] | [19] | [2] | [3] | [9] | [4] | [15] | [11] | [16] | [12] | [5] | [13] | [6] | [7] | [8] | [18]

NCCNc1cccc2ccccc12
inactive: [10] | [14] | [1] | [19] | [2] | [3] | [9] | [4] | [15] | [11] | [16] | [17] | [12] | [13] | [6] | [7] | [8]

Cc1cccc(C)c1NC(=O)CN1CCCCCC1
inactive: [10] | [14] | [1] | [19] | [2] | [3] | [9] | [4] | [15] | [11] | [16] | [17] | [12] | [5] | [13] | [6] | [7] | [8] | [18]

COc1ccc2c(c1)c1c3n2CCN(C)C3=NCC1
inactive: [10] | [14] | [1] | [19] | [2] | [3] | [9] | [4] | [15] | [11] | [16] | [17] | [12] | [5] | [13] | [6] | [7] | [8] | [18]
